Each structure is given as a SMILES string. The source made the active and inactive calls.

One assay has as its target Albumin (Bos taurus) (UniProt P02769). Kind of assay: bovine serum albumin binders on microarray, profiling panel, artefact control for SMM control protein annotation, biochemical, small-molecule microarray, Alexa647 label, 635/667 nm fluorescence (AID 1118).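 Note: score merges 667 nm emission intensity and signal-to-noise per printed compound spot.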 As to conditions: BSA-A647 binding, fluorescence 635 nm, higher = more signal.
The nature of assay [1]: small-molecule microarray binders of probe aXIP, primary screen, biochemical, NeuroSMM set, 635/667 nm fluorescence (AID 1119).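 Note: probe is the protein aXip251-270 applied at 1 µg/mL to compound-printed slides; binding of probe to printed compounds measured as 667 nm fluorescence plus signal to noise.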 Particulars: higher = more signal, called active from +8 up or from −8 down.
Assay [2] is described as follows: small-molecule binders of probe aNOTCH3, primary screen, biochemical, small-molecule microarray, 635/667 nm fluorescence (AID 1120).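 Note: probe is a biotin-tagged antibody raised against NOTCH3 rather than NOTCH3 protein; score merges spot fluorescence near 667 nm with spot signal to noise.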 As to conditions: higher = more signal.
Assay [3] can be described thus: small-molecule binders of probe aNOTCH2, primary screen, biochemical, small-molecule microarray, 635/667 nm fluorescence (AID 1121).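 Note: score merges feature fluorescence read at 667 nm with its signal to noise.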 As to conditions: higher = more signal.
The target of assay [4] is Carbonic anhydrase 2 (Homo sapiens) (UniProt P00918). Kind of assay: CAII small-molecule binders, profiling panel, biochemical, small-molecule microarray, Alexa647-labelled CAII (AID 1122). As to conditions: CAII-A647 binding fluorescence, higher = more signal.
Assay [5] can be described thus: COS7 lysate on small-molecule microarray, probe aHis, 635 nm (AID 1123).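 Note: z-score combines 667nm fluorescence intensity with signal-to-noise per printed compound spot.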 As to conditions: COS7 cell lysate, fluorescence, higher = more signal.
Assay [6] is described as follows: compound binding in COS7 lysate, probe aLAP1, primary screen, cell lysate, small-molecule microarray (AID 1124).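 Note: lysate comes from COS7 cells expressing LAP1 and is applied at 0.3 µg/mL; score merges spot fluorescence near 667 nm with signal-to-noise over triplicate slides.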 Particulars: probe aLAP1, fluorescence, higher = more signal.
A further assay deals with Sam68 (KHDRBS1). Kind of assay: Sam68 small-molecule binders, primary screen, biochemical, small-molecule microarray, 635 nm fluorescence (AID 1125).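 Note: score merges 667 nm channel intensity with signal to noise over triplicate slides.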 Particulars: small-molecule microarray binding, higher = more signal.
For assay [7], the system named is Chordin-like protein 2 (CHRDL2). In words: CHRDL2 small-molecule binders, primary screen, biochemical, small-molecule microarray, 635 nm fluorescence (AID 1126).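 Note: printed compound slides probed with Chrdl2 protein at 4 µg/mL for 1 h at 4 C; score merges 667 nm emission intensity with signal to noise over three replicate slides.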 As to conditions: small-molecule microarray binding, fluorescence 635 nm; higher = more signal.
The target of assay [8] is Concanavalin-A (Canavalia ensiformis) (UniProt P02866). Kind of assay: ConA small-molecule binders, primary screen, artefact control for SMM control protein annotation, biochemical, small-molecule microarray, Alexa647 label, 635 nm (AID 1127).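 Note: z combines 667 nm emission intensity with signal-to-noise across three replicate slides.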 As to conditions: ConA-A647 binding fluorescence, higher = more signal.
The nature of assay [9]: anti-His antibody binders, primary screen, artefact control for SMM control protein annotation, biochemical, small-molecule microarray, 635 nm fluorescence (AID 1128).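 Note: score merges feature fluorescence with signal-to-noise for each printed compound spot.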 Particulars: anti-His Alexa647 antibody binding, higher = more signal.
The subject of assay [10] is Human papillomavirus type 1a E7 protein (residues 1-88). Kind of assay: HPV1a E7 small-molecule binders, primary screen, biochemical, small-molecule microarray, residues 1-88, 635 nm (AID 1129). As to conditions: small-molecule microarray binding, fluorescence 635 nm; higher = more signal.
Assay [11] has as its target Focal adhesion kinase 1 (Homo sapiens) (UniProt Q05397). In words: small-molecule microarray binders of FAK, primary screen, biochemical, 635/667 nm fluorescence, BSA, DTT (AID 1130).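 Note: composite of spot emission at 667 nm and signal to noise over triplicate slides.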 Particulars: PTK2 binding, 635 nm fluorescence, higher = more signal.
Assay [12] concerns Fibrinogen (Alexa647-labelled). In words: fibrinogen binders on compound microarrays, profiling panel, artefact control for SMM control-protein annotation, biochemical, small-molecule microarray, 635/667 nm fluorescence (AID 1131).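 Note: z-score merges 667 nm fluorescence with per-spot signal-to-noise over triplicate slides.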 Particulars: fibrinogen-A647 binding fluorescence, higher = more signal.
Assay [13] deals with Follistatin (Homo sapiens) (UniProt P19883). In words: follistatin binders on small-molecule microarrays, primary screen, biochemical, small-molecule microarray, 635/667 nm fluorescence (AID 1132). As to conditions: FST binding, 635 nm fluorescence, higher = more signal.
Assay [14] concerns the target Fibroblast growth factor 2 (Homo sapiens) (UniProt P09038). Kind of assay: FGF2 binders on small-molecule microarrays, primary screen, biochemical, small-molecule microarray, 635/667 nm fluorescence (AID 1133). As to conditions: small-molecule microarray binding, FGF2, fluorescence 635/667; higher = more signal.
A short description of assay [15]: mitochondrial membrane potential change in A549 cells, profiling panel, cell-based, JC-1 fluorescence, basal, 24 h, 100 nL (AID 1138).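 Note: A549 lung adenocarcinoma cells under basal conditions with no added stimulus; test concentration not given here.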 Particulars: higher = more signal.
In a further assay the test system is Lefty1. Kind of assay: Lefty1 binders on small-molecule microarrays, primary screen, biochemical, small-molecule microarray, 635/667 nm fluorescence (AID 1139). Particulars: small-molecule microarray binding, fluorescence 635/667; higher = more signal.
Assay [16] has as its system wheat germ agglutinin (Triticum aestivum), Alexa647-labelled. In words: wheat germ agglutinin binders on compound microarrays, profiling panel, artefact control for SMM control-protein annotation, biochemical, small-molecule microarray, 635/667 nm fluorescence (AID 1140).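 Note: score merges 667 nm feature emission with signal to noise over triplicate slides.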 Particulars: WGA-A647 binding, 635 nm fluorescence, higher = more signal.
In assay [17] the target is Luciferin 4-monooxygenase (Photinus pyralis) (UniProt P08659). In words: firefly luciferase enzyme inhibitors, primary screen, biochemical, luminescence, purified enzyme, 2006 set (AID 1141).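 Note: cell-free assay with purified firefly luciferase at 100 ng per well in PBS; test concentration not given here.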 Particulars: SteadyGlo luminescence, 30 min, higher = more signal, called active from +8 up or from −8 down.
Luciferin 4-monooxygenase (Photinus pyralis), sequence (P08659 whole entry, looked up): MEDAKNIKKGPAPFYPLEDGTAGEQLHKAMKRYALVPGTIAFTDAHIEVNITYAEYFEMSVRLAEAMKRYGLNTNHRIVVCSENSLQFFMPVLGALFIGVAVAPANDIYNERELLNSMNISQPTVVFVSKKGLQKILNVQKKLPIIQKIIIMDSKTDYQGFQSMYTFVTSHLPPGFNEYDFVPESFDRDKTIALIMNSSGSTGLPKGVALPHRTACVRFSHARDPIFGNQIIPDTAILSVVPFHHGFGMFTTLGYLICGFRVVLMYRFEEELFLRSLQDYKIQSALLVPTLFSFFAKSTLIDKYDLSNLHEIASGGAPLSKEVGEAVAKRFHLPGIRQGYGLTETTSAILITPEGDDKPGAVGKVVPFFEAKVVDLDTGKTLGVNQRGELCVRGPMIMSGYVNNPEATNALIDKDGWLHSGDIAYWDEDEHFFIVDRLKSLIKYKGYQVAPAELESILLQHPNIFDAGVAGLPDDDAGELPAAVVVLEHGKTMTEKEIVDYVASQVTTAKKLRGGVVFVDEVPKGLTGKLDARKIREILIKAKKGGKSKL

Follistatin (Homo sapiens), sequence (P19883 whole entry, looked up): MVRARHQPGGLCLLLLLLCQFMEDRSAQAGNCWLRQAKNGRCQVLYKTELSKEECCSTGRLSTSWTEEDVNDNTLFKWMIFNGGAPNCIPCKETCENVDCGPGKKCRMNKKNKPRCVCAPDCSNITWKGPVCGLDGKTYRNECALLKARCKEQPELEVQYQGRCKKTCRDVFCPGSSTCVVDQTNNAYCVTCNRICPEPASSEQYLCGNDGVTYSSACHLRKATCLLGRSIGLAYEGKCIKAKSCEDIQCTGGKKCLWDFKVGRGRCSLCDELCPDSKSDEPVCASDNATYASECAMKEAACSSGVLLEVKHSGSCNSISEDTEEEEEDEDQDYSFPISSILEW
Concanavalin-A (Canavalia ensiformis), sequence (P02866 whole entry, looked up): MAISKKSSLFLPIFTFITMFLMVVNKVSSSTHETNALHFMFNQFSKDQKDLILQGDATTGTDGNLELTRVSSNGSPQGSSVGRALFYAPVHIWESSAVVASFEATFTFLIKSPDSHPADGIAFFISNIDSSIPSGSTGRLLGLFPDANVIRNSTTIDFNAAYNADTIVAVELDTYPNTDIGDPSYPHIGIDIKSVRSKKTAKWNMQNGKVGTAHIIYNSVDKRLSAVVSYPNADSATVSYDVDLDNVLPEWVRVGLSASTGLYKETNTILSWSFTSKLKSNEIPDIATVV
Fibroblast growth factor 2 (Homo sapiens), sequence (P09038 whole entry, looked up): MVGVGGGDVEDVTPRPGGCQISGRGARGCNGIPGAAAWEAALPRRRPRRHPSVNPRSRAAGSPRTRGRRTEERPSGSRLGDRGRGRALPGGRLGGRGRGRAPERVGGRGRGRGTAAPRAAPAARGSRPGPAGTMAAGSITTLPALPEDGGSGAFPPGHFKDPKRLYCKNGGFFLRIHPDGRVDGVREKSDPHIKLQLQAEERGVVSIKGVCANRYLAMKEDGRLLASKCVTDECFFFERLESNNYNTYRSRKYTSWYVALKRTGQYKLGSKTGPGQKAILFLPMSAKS
Focal adhesion kinase 1 (Homo sapiens), sequence (Q05397 whole entry, looked up): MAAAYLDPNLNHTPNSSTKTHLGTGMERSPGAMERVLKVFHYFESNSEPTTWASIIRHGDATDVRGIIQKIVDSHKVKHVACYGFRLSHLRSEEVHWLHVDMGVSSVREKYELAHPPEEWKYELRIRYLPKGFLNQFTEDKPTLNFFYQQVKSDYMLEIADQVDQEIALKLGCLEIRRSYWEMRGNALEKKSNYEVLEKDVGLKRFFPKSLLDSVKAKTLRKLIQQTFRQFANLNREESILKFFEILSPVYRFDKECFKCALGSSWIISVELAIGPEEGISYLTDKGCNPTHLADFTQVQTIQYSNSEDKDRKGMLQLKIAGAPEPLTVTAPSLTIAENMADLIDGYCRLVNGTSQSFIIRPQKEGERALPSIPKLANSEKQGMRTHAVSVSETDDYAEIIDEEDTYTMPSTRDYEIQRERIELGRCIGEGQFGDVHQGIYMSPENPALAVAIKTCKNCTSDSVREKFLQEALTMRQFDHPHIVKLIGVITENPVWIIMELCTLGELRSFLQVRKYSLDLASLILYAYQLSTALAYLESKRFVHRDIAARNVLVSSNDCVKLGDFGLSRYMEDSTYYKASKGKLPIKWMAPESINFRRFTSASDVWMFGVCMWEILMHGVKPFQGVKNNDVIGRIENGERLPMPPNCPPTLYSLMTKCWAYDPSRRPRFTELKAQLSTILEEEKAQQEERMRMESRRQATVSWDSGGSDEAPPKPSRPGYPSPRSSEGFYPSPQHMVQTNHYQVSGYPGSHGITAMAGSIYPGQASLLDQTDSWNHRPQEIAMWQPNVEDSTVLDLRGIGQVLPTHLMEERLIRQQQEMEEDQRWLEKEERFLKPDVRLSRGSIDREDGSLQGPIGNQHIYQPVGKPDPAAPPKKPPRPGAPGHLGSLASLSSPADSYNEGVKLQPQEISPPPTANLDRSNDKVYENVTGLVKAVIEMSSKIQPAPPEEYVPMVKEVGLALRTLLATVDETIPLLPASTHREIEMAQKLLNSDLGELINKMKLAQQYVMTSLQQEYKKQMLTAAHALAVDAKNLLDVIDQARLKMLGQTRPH
Albumin (Bos taurus), sequence (P02769 whole entry, looked up): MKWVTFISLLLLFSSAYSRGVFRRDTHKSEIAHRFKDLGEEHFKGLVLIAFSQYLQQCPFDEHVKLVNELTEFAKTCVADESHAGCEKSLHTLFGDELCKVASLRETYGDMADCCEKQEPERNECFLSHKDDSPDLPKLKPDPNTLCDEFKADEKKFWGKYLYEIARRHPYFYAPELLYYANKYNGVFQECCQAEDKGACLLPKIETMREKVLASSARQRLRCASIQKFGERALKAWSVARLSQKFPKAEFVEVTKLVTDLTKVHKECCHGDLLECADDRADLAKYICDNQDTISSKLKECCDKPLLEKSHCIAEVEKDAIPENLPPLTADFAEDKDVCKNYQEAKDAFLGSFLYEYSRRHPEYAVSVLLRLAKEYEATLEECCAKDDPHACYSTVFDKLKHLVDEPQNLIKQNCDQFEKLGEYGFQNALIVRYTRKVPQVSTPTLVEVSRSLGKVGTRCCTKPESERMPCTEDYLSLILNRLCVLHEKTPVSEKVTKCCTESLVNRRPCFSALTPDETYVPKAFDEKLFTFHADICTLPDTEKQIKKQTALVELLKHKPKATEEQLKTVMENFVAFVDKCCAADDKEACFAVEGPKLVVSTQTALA

With `CC(C)CNC(=O)[C@@]1(c2ccc([N+](=O)[O-])cc2)CC(=O)N(CC23CC4CC(CC(C4)C2)C3)[C@@H]1c1ccc(CO)cc1`, the composite z-score stood at 0.152 with Albumin (Bos taurus); 0.157 in [2]; 0.014 in assay [3]; 0.523 in [4]; 1.42 in [5]; 1.15 in assay [6]. Also, the composite z-score came to 1.04 in the assay on Sam68 (KHDRBS1); 0.201 in assay [7]; 0.73 in assay [8]; 0.943 in assay [9]; 0.662 in assay [10]; 0.24 in assay [11]. Further, the composite z-score was -0.0362 in assay [12]; 0.946 in [13]; 1.1 in assay [14]; 0.0651 in the assay with Lefty1; 0.358 in assay [16]. For the same compound, the composite Z-score in assay [1] is 0.0585 (inactive). In addition, the z-score in [15] is 2.5; in assay [17], -1.61 (inactive).
Consider `C=C(CCCC)C(=O)CC[C@H](OC(=O)c1cccnc1)c1cccc(OCCO)c1`, for which the composite z-score with Albumin (Bos taurus) was -0.39; in assay [2] it was -0.0242; in assay [3] it was -0.14; in assay [4], 0.771; in assay [5], -0.112; in [6], 0.0948. The composite z-score is 0.269 in the assay with Sam68 (KHDRBS1); 0.225 in assay [7]; -0.106 in assay [8]; 0.637 in assay [9]; -0.395 in [10]; -0.262 in assay [11]. Moreover, the composite z-score in [12] is -0.847; in [13] it was 0.254; in assay [14] it was 0.275; with Lefty1, 0.563; in assay [16] it was -0.288. For the same compound, in assay [1], the composite Z-score was 0.087 (inactive). Also, the figures for the z-score in assay [15] and in assay [17] were 1.28 and -1.2 (inactive), respectively.
Regarding `CC(C)C(=C=CC[C@H](O)c1cccc(OCCO)c1)C[C@H](O)COCc1ccccc1`, the composite z-score was -0.0081 in the assay with Albumin (Bos taurus); 0.119 in [2]; -0.0562 in assay [3]; 0.235 in assay [4]; 1.22 in [5]; -0.125 in assay [6]. For the same compound, the composite z-score was 0.166 with Sam68 (KHDRBS1); -0.101 in assay [7]; 0.0514 in assay [8]; 0.366 in assay [9]; 0.165 in assay [10]; 0.107 in assay [11]. The composite z-score in [12] is 0.637; in assay [13], 0.235; in [14] it was 0.562; in the assay with Lefty1, 0.554; in assay [16] it was -0.0699. Further, the composite Z-score in assay [1] is 1.64 (inactive). The z-score in [15] is -0.241; in assay [17] it was 0.209 (inactive).
Take `O=C(O)[C@H]1C[C@H]2C(=O)NCC(=O)N2[C@H]1c1ccc(O)cc1`: the composite z-score is 0.346 with Albumin (Bos taurus); 0.791 in assay [2]; -0.0761 in assay [3]; 0.688 in assay [4]; 0.921 in [5]; 0.0741 in assay [6]. The composite z-score in the assay with Sam68 (KHDRBS1) was 0.0505; in [7], 1.26; in [8], 0.482; in assay [9] it was 2.65; in assay [10], -0.722; in [11], 0.0888. Besides, the composite z-score in [12] was -0.908; in [13], 1.32; in assay [14], 1.05; in the assay with Lefty1 it was 0.368; in assay [16], -0.0842. In addition, the composite Z-score in [1] is 0.289 (inactive). Moreover, the z-score in assay [15] was 1.97; in assay [17], -1.54 (inactive).
`[N-]=[N+]=Nc1ccccc1C[C@]1(C(=O)NCCN2CCOCC2)N=C(c2ccc(OCCCO)cc2)O[C@H]1c1ccccc1`: the composite z-score is 0.323 with Albumin (Bos taurus); 0.194 in assay [2]; -0.0849 in assay [3]; 0.597 in assay [4]; 2.7 in assay [5]; 0.203 in assay [6]. Further, the composite z-score was 1.3 with Sam68 (KHDRBS1); 0.497 in assay [7]; 0.702 in [8]; 1.34 in [9]; 1.27 in assay [10]; 0.903 in [11]. For the same compound, the composite z-score in assay [12] is 0.952; in assay [13], 1.29; in [14], 0.877; in the assay on Lefty1, -0.246; in assay [16] it was 0.309. For the same compound, the composite Z-score in [1] was 0.619 (inactive). The z-score in assay [15] is 0.273; in [17], -0.683 (inactive).

(Values after PubChem BioAssay.)
